Screens: PubChem, National Center for Advancing Translational Sciences (NCATS)
Eya2 inh – qHTS Assay for Inhibitors of the Phosphatase Activity of Eya2. Protein phosphatase EYA2 (Homo sapiens), O00167. recombinant Eya2, OMFP fluorescence dephosphorylation (OMFP is methylfluorescein phosphate). Potency, µM (doses to about 76.9 µM), most hits filed as inhibitors. 330,000 tested, 0.006% active
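Eya2 (0.2 uM) preincubated 10 min at ambient with compound, then OMFP substrate added at 50 uM; 10 min reaction in 50 mM HEPES pH 7.5, 50 mM NaCl, 5 uM MgCl2, 0.05% BSA, 1 mM DTT. Fluorescence read at Ex 485/Em 525 nm.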
JMJD2E inh – qHTS Assay for Inhibitors of Human Jumonji Domain Containing 2E (JMJD2E) | Lysine-specific demethylase 4E (Homo sapiens), B2RXH2 | JMJD2E catalytic domain, FDH-coupled NADH fluorescence (FDH is formaldehyde dehydrogenase) | Potency, µM (highest dose often 57.1 µM), usual class: inhibitors | 230,000 tested, 1.6% active | AID 2147, 2009; active means well fitted inhibition curve with a large enough effect, not every such curve was filed as active; inconclusive means small, poorly fitted or top-dose-only effect, or another doubt; inactive means no such curve, though single readings can be large or run the other way; further: nearly all actives have a fitted effect of over 50% in size
Anesthetic bind – qHTS Assay for Identification of Novel General Anesthetics | 350,000 tested, 0.074% active | apoferritin/1-aminoanthracene competitive binding, fluorescence | AID 485281, 2010 | Potency, µM (highest dose often 77.5 µM), most hits filed as inhibitors | Ferritin light chain (Equus caballus), P02791; further: nearly all actives have a fitted effect of over 20% in size
Target sequence (P02791 2-175 limits assumed): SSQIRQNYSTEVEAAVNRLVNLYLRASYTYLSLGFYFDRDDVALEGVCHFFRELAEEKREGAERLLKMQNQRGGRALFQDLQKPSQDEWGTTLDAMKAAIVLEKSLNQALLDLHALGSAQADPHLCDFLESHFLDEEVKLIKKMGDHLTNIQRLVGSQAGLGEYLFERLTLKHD
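Horse-spleen apoferritin (10 uM) was mixed with 50% saturated 1-aminoanthracene in PBS, exposed to compounds for 10 min at room temperature, and read for fluorescence (ex 380 nm, em 535 nm). Competitive displacement was fitted with a four-parameter Hill equation.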
CtBP-E1A inh – qHTS Assay for Inhibitors of the CtBP/E1A Interaction. CtBP / adenovirus E1A interaction (AlphaScreen). AlphaScreen GST-E1A/His-CtBP binding, 1536-well; stronger effect = lower value. activity change, % (concentration not given with the values). 340,000 tested, 0.49% active; in the data active means activity change below about -65%; inconclusive means mostly about -30% to -63%
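AlphaScreen with 125 nM GST-E1A and 125 nM His-CtBP (5X stocks) in Tris pH 8.0, 300 mM NaCl, BSA, Tween 20, TCEP. Compounds preincubated 2 h at 37 deg C, then glutathione donor/nickel acceptor beads added for 1 h at 37 deg C in dark.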
Six1-Eya2 inh – qHTS Assay for Inhibitors of the Six1/Eya2 Interaction | Homeobox protein SIX1 (Homo sapiens) + Protein phosphatase EYA2 (Homo sapiens), … | AlphaScreen GST-Six1/His-Eya2 binding, biochemical; stronger effect = lower value | activity change, % (no concentration beside the values) | 360,000 tested, 0.56% active | AID 651725, 2012; in the data active means activity change below about -65%; inconclusive means mostly about -30% to -63%
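AlphaScreen luminescence read after one hour at 37 °C in darkness. Pin-transferred compounds met GST-Six1 and His-Eya2 protein (5X stock 250 nM/500 nM) plus glutathione donor and Ni-chelate acceptor beads (5X, 50 ug/mL).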
GALK inhibitor – qHTS Assay for Inhibitors of Human Galactokinase (GALK); P51570; Purified GALK, Kinase-Glo residual ATP luminescence; Potency, µM (top dose mostly 57.5 µM), actives largely listed as inhibitors; 270,000 tested, 0.007% active
Target sequence (P51570 whole entry, looked up): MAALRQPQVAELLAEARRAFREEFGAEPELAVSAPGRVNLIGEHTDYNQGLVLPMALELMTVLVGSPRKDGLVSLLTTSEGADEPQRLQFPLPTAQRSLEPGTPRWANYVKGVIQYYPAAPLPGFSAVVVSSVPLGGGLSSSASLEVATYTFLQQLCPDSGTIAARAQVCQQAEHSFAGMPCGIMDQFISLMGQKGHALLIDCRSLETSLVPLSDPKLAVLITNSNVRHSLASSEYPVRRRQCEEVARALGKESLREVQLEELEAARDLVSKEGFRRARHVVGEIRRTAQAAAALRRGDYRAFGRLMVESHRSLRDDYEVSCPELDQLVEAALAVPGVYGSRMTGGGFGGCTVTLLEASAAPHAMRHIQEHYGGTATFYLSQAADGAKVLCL
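ATP-depletion format; final 35 uM ATP, 100 uM D-galactose, 5 nM enzyme; pH 8.0 HEPES/Mg2+ buffer; 60 min RT; luminescence read 10 min after detection reagent.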
Numbers stand for hits; 0 = inactive; ? = inconclusive; - = no result given; ! = not confirmed by another sample; [ ] = remark or other dose. This excerpt belongs to a sample that is enriched for hits. Unless noted, the call rests on the fitted dose curve; in most records, active means well fitted curve in the direction sought with a large enough effect; inconclusive means small, poorly fitted or top-dose-only effect, or another doubt; inactive means no such curve, though single readings can be large; an effect the other way counts as inactive or inconclusive.

SMILES	Eya2 inh	JMJD2E inh	Anesthetic bind	CtBP-E1A inh	Six1-Eya2 inh	GALK inhibitor
Oc1ccc(/C=N/Nc2ccc(Cl)nn2)c(O)c1O	0	-	0	-	-95	0
Cc1c(O)ccoc1=O	0	?	0	0	0	0
Cc1nc(C)c(/C(O)=C\c2nc3ccc([N+](=O)[O-])cc3oc2=O)o1	?	20µM	0	0	0	0
O=S(=O)(c1ccc(NC(=S)NN=Cc2ccccc2O)cc1)N1CCCCC1	-	-	-	-89	-86	-
CN(Cc1c(O)ccc2c1oc(=O)c1ccccc12)C1CCCCC1	0	25µM	0	0	0	0
COc1ccc(N=Nc2nc(-c3ccccc3)c(-c3ccccc3)[nH]2)cc1	0	0	0	0	-69.8	0
CCc1cc(C)cc(OCCNC(=O)c2ncn[nH]2)c1	0	0	0	0	0	0
O=C(O)CC(C(=O)O)N1C(=O)/C(=C/C=C/c2ccco2)SC1=S (stereo not given)	0	11µM	0	0	?	0
O=P(c1ccccc1)(c1ccccc1)c1nc(-c2ccc(Cl)cc2)oc1N1CCOCC1	0	3.16µM	0	0	0	0
Cc1nc(N=Nc2cc([N+](=O)[O-])ccc2Cl)c(COP(=O)(O)O)c(C=O)c1O	-	-	0	-	-	-
C=CCOC(=O)N[C@H](/C(C(=O)OC)=C(\C)NCc1ccccc1)c1ccc(C)cc1	-	0	-	-	-	-
COc1ccc(NC(=O)c2nnn(-c3ccc(C(C)C)cc3)c2C)c(OC)c1	-	-	0	-	-	-
N.N.O=C(O)C1(C(=O)O)CCC1.[Pt+2]	0	-	-	-	-	-
Cc1nc(SCc2cccc(F)c2)[nH]c(=O)c1C#N	0	28.2µM	0	0	0	0
COc1ccc(OCc2nnc3n2N=C(c2ccc(C)cc2)CS3)cc1	0	0	11.2µM	0	0	0
Cc1nc(N2CCCC2)c2c(C(=O)N3CCN(c4cc(Cl)ccc4C)CC3)c(C)oc2n1	-	-	0	-	-	-
O=C(N/N=C/c1sc2ccccc2c1O)c1cccc2ccccc12	0	25µM	0	?	?	0
Cc1[nH]n(-c2ccccc2)c(=O)c1/C=N/NC(=O)c1ccc(O)cc1O	0	-	0	-	-90.7	0
CCc1ccc(-c2nc(CS(=O)CC(=O)NCCc3ccc(C)cc3)c(C)o2)cc1 (stereo not given)	-	-	0	-	-	-
O=C(/C=C/c1ccco1)Oc1cc(Br)cc(/C=N/NC(=O)c2ccccc2O)c1	0	25.1µM	0	-92.2	-88.5	0
Oc1c(CN2CCN(c3ccccn3)CC2)cc(Cl)c2cccnc12	0	?	0	-96.8	-90.2	0
O=C(Cn1cnc2ccccc21)N/N=C/C(Br)=C/c1ccccc1	0	0	?	-83	0	0
COc1ccc(Oc2nc(-c3ccccn3)nc3ccccc23)cc1	?	0	0	-66.0	-86.1	0
CC(C)CCNC(=O)Cc1ccc(Nc2nc(=S)[nH]c3ccccc23)cc1	0	0	0	0	-86	0
Oc1ccc2ccccc2c1SSc1c(O)ccc2ccccc12	0	-	-	-	-	-
SMILES	Eya2 inh	JMJD2E inh	Anesthetic bind	CtBP-E1A inh	Six1-Eya2 inh	GALK inhibitor
Cc1ccc2c(Cl)cc(Cl)c(O)c2n1	-	0	0	-65.5	?	-
C[C@@H](NC(=O)/C(C#N)=C/c1ccc(O)c(O)c1)c1ccccc1	0	22µM	-	0	0	-
CC(C)[C@H](NC(=O)[C@H](CCC(N)=O)NC(=O)CNC(=O)[C@@H]1CCCN1C(=O)[C@H](Cc1ccc(O)cc1)NC(=O)CN)C(=O)O	-	-	0	-	-	-
COc1cc(Cl)c(C)cc1NC(=O)CNC(=O)Cn1ccc2ccccc2c1=O	-	-	0	-	-	-
Cc1[nH]n(-c2ccccc2)c(=O)c1/C=N/Nc1nncc(-c2ccccc2)n1	0	?	0	-91.3	-91.3	0
CCOC(=O)c1nc(Nc2ccc(C(=O)O)cc2)c2ccccc2n1	0	0	0	?	?	0
CCCn1c(-c2ccc(F)cc2)nc2c(NCCN3CCOCC3)nc(C)nc21	-	0	0	-	-	-
CCCNC(=O)OC[C@@H]1O[C@H](CCO/N=C\[C@@H](OC)[C@H](C)/C=C\CC(=O)OC)C=C[C@@H]1Oc1ccc(OC)cc1	-	-	0[15.3 µM]	-	-	-
C#CCCCO/N=C1/C[C@@H](O)[C@@H](O)[C@@H]2[C@@H]3C(=O)N(CC)C(=O)[C@H]3CC[C@@H]12	-	-	0[15.3 µM]	-	-	-
Cc1ccc(-n2nc(C)c3c2OC(N)=C(C#N)C3c2ccco2)cc1 (stereo not given)	0	0	0	0	0	0
Cc1ccc(C)c(NC(=O)Cn2c(=O)n(Cc3ccc4c(c3)OCO4)c(=O)c3ccccc32)c1	-	-	0	-	-	-
COC(=O)C1=C(C(=O)OC)[C@@H]2N(C)c3ccc(OC)cc3[C@@]23C[C@@H](C(=O)OC)N(S(=O)(=O)c2ccc(Br)cc2)C3=N1	-	0[11.4 µM]	-	-	-	-
CCC1=[N+](C)CCn2c(C)ccc21	0	0	0	0	0	0
Cc1cc(-c2csc(NC(=O)c3cc4ccccc4o3)n2)c(C)n1C	0	?	0	0	0	0
CN(C)CCCNC(=O)c1ccc(/C=N/O)nc1	0	0	0	?	?	0
COc1ccc(-c2nc(C(=O)O)cs2)cc1OC	0	0	0	0	0	0
CCN(CC)c1ccc(N=Nc2nn(C)c(C)c2[N+](=O)[O-])cc1	0	0	0	?	-67	0
O=S(=O)(Nc1cccc2cccnc12)c1ccc(S(=O)(=O)N2CCCC2)cc1	0	0	0	-90.3	-75.7	0
CCOC(=O)c1c(NC(C)=O)c2c3c(sc2n1Cc1cc(C)ccc1C)CCCC3	-	-	0	-	-	-
O=C1/C(=C\c2ccc(O)c(O)c2)N=C2CCCCCN12	0	13µM	0	0	0	0
O=C(CCN1C(=O)/C(=C/c2ccc(Cl)cc2)SC1=S)Nc1cccc(C(=O)O)c1	0	-	0	0	0	0
CCOC(=O)c1oc2c(O)c(O)ccc2c(=O)c1-c1nncn1-c1ccccc1	0	7.94µM	0	0	0	0
COc1ccc(Nc2nc(N)c3cc(OC)c(OC)cc3n2)cc1	-	-	0	-	-	-
O=[N+]([O-])c1ccccc1/C=C\C=N\N1CCN(c2ccccc2)CC1	0	0	?	0	-66.5	0
